Drawing on the supplement of paper PMC12339681, this text covers synaptosome phagocytic index for 36 molecules.

Counter-ions that a name gives are not always drawn.

The test system of this assay is PBMC-derived induced microglia-like cells (piMGLC). The assay can be described thus: synaptosome phagocytic index relative to DMSO control (fraction of DMSO); higher = more phagocytosis. The conditions noted are these: concentration: 10 uM (2 uM for compounds listed in Table S2); pretreatment time: 24 h; assay time: 3 h. The method, then:
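PBMC-derived induced microglia-like cells (piMGLCs) in 96-well plates were pretreated for 24 h with CNS-penetrant library compounds (MedChemExpress HY-L028), mostly at 10 uM; Table S2 lists 9 compounds at 2 uM. pHrodo-Red-labelled human iPSC-neuron synaptosomes (3 ug/well) were then added for 3 h, and cells were fixed and imaged by confocal microscopy. Phagocytic index (synaptosome area / cell count, CellProfiler) is a mean over 3 replicate wells on different plates, normalized to the DMSO control. Compounds leaving <10% of DMSO cell count were marked toxic and given no value.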
With `CN1Cc2cc(Cl)ccc2-n2c(nnc2[C@H]2CC[C@H](Oc3ccccn3)CC2)C1` [Balovaptan], the synaptosome phagocytic index was determined as 1.09.

Take `CNCC/C=C/c1cccnc1` [Rivanicline_hemioxalate]: the synaptosome phagocytic index turned out to be 0.922.

For `C1=CC[C@@H](c2cccnc2)NC1` [Anatabine_(dicitrate)], the synaptosome phagocytic index is 0.984.

Take `COc1ccc(C=C2CCCN=C2c2cccnc2)c(OC)c1` [GTS-21_(dihydrochloride)]: the synaptosome phagocytic index is 0.922.

For `C=C(C)[C@H]1CN[C@H](C(=O)O)[C@H]1CC(=O)O` [Kainic_acid], the synaptosome phagocytic index came to 0.701.

For `COc1ccc(OC)c(C(=O)N[C@@H]2CN3CCC2CC3)c1`, the synaptosome phagocytic index stood at 0.646.

As to `NCC(CC(=O)O)c1ccc(Cl)cc1` (stereo unspecified) [Baclofen], the synaptosome phagocytic index worked out at 0.783.

Consider `CCN(CCCl)Cc1ccccc1Br` [DSP-4_(hydrochloride)], for which the synaptosome phagocytic index was 1.15.

Consider `Clc1ccc(N2CCN(Cc3c[nH]c4ncccc34)CC2)cc1`, for which the synaptosome phagocytic index stood at 0.89.

Regarding `O=S(=O)(CC1CS1)c1ccc(Oc2ccccc2)cc1` (stereo unspecified), the synaptosome phagocytic index was 0.514.

With `CCN(C)C(=O)Oc1cccc([C@H](C)N(C)C)c1` [Rivastigmine_(tartrate)], the synaptosome phagocytic index was determined as 1.02.

With `CN(C)c1cc2c(cc1Sc1nc3c(N)nccc3n1CCNCC(C)(C)C)OCO2` [Debio_0932], the synaptosome phagocytic index came out at 0.767.

Take `CC(C)(NC(=O)O[C@@H]1CN2CCC1CC2)c1csc(-c2ccc(F)cc2)n1` [Ibiglustat]: the synaptosome phagocytic index stood at 1.26.

On to `CC[C@@H](C(N)=O)N1CCCC1=O` [Levetiracetam], for which the synaptosome phagocytic index was found to be 0.711.

Consider `C/C(=C\c1csc(C)n1)[C@@H]1C[C@@H]2O[C@]2(C)CCC[C@H](C)[C@H](O)[C@@H](C)C(=O)C(C)(C)[C@@H](O)CC(=O)O1` [Epothilone_B], for which the synaptosome phagocytic index was found to be 0.842.

Turning to `O=C(NO)c1cnc(NC2(c3ccccc3)CCC(F)(F)CC2)nc1`, the synaptosome phagocytic index worked out at 0.867.

Take `NCCc1c[nH]c2ccc(O)cc12` [Serotonin_hydrochloride]: the synaptosome phagocytic index came to 0.812.

Regarding `COc1ccc(C(CN(C)C)C2(O)CCCCC2)cc1` (stereo unspecified) [Venlafaxine_(hydrochloride)], the synaptosome phagocytic index amounted to 1.02.

Consider `Cn1c(CCCC(=O)O)nc2cc(N(CCCl)CCCl)ccc21` [Bendamustine_(hydrochloride)], for which the synaptosome phagocytic index was determined as 0.95.

Regarding `CN1C[C@H](C(=O)N[C@]2(C)O[C@@]3(O)[C@@H]4CCCN4C(=O)[C@H](Cc4ccccc4)N3C2=O)C[C@@H]2c3cccc4[nH]cc(c34)C[C@H]21` [Dihydroergotamine_(mesylate)], the synaptosome phagocytic index is 0.976.

As to `CCOC(=O)c1cncn1[C@H](C)c1ccccc1` [Etomidate], the synaptosome phagocytic index was 0.926.

Turning to `CNC(=O)ON(C(C)=O)C(=O)NC` [Caracemide], the synaptosome phagocytic index was determined as 0.78.

Turning to `Cc1sc2c(c1C)C(c1ccc(Cl)cc1)=N[C@@H](CC(=O)OC(C)(C)C)c1nnc(C)n1-2`, the synaptosome phagocytic index was found to be 0.3.

With `CCOC(=O)c1cncn1[C@H](C)c1ccccc1` [Etomidate_(hydrochloride)], the synaptosome phagocytic index worked out at 0.749.

Take `CN1CCc2ccccc2C1CNC(=O)c1ccc(Cl)c(Cl)c1` (stereo unspecified): the synaptosome phagocytic index was found to be 0.901.

For the molecule `N[C@@H]1C[C@H]1c1ccccc1` [Tranylcypromine_(hemisulfate)], the synaptosome phagocytic index was 0.949.

In the case of `CC(C)(NC(=O)O[C@@H]1CN2CCC1CC2)c1csc(-c2ccc(F)cc2)n1` [Ibiglustat_(L-Malic_acid)], the synaptosome phagocytic index is 1.05.

For the molecule `COc1cc2c(cc1OC)C1CC(=O)C(CC(C)C)CN1CC2` (stereo unspecified) [Tetrabenazine], the synaptosome phagocytic index worked out at 0.906.

Consider `FC(F)(F)c1ccc(N2CCNCC2)nc1Cl`, for which the synaptosome phagocytic index stood at 1.17.

Take `Cc1cccc([C@H](C)c2c[nH]cn2)c1C` [Dexmedetomidine_(hydrochloride)]: the synaptosome phagocytic index turned out to be 0.931.

`Cn1cc(C2=C(c3cn(C4CCN(Cc5ccccn5)CC4)c4ccccc34)C(=O)NC2=O)c2ccccc21` [Enzastaurin]: the synaptosome phagocytic index amounted to 0.997.

`NCC1(CC(=O)O)CCCCC1` [Gabapentin]: the synaptosome phagocytic index was 0.686.

On to `CCC(=O)O[C@H]1CC[C@H]2[C@@H]3CCC4=CC(=O)CC[C@]4(C)[C@H]3CC[C@]12C` [Testosterone_propionate], for which the synaptosome phagocytic index is 0.807.

Turning to `CCN(C)C(=O)Oc1cccc([C@H](C)N(C)C)c1` [Rivastigmine], the synaptosome phagocytic index was 1.03.

With `COc1cccc(NCC(F)Cn2c3ccc(Br)cc3c3cc(Br)ccc32)c1` (stereo unspecified), the synaptosome phagocytic index worked out at 0.0819.

As to `CN(C)C(=O)Oc1ccc[n+](C)c1` [Pyridostigmine_(bromide)], the synaptosome phagocytic index amounted to 0.814.
